# Source: PubChem (National Center for Advancing Translational Sciences (NCATS))
# A549 viability = kills or reduces viability of A549 cells in Nrf2 counter-screen; A549 ARE-Fluc cells, CellTiter-Fluor viability, 18-24 h; Potency, µM (titrated, usually from 46 µM), actives largely listed as inhibitors; actives 0.16% (n = 390,000); AID 504648
#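 A549 ARE-Fluc cells in 5% FBS OPTI-MEM, 5000 cells/well, rested 2 h then exposed to compounds in concentration-response for 18-24 h at 37 °C. Viability by CellTiter-Fluor fluorescence (Ex 405/Em 525) after 30 min; luciferase luminescence (BugLite, 15 min, RT) read afterwards.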
# ELG1 repair inh = inhibitors of ELG1-dependent DNA repair in HEK293T cells; actives 2.3% (n = 330,000); HEK293T ELG1-luciferase reporter, luminescence, 16 h; DNA damage induced by 5-fluorouridine; Potency, µM (titrated, usually from 46.1 µM), actives largely listed as inhibitors; further: nearly all actives have a fitted effect of over 55% in size
#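 Reporter activity after DNA damage by 5-fluorouridine is monitored. Compound-treated cells incubate 16 hr at 37 °C, then ONE-Glo is added for 30 min before luminescence reading.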
# Nrf2 inh = Nrf2 pathway inhibition; AID 504444; Potency, µM (top dose mostly 46 µM), hits mostly inhibitors; actives 2.1% (n = 360,000); A549 ARE-Fluc reporter, luciferase luminescence, 18-24 h; further: nearly all actives have a fitted effect of over 60% in size
#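 Quantitative HTS in A549 cells stably bearing an antioxidant response element-firefly luciferase construct. Inhibition of Nrf2-driven transcription was scored by luminescence after 18-24 h of compound exposure at 37 °C.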
# Nrf2 activator = activates Nrf2 signaling | AREc32 ARE-luciferase reporter (MCF7-derived line), luminescence, 24 h | Potency, µM (titrated, usually from 46.1 µM), most hits filed as activators | actives 0.31% (n = 410,000) | AID 624171; further: nearly all actives have a fitted effect of over 65% in size
#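 ARE-driven firefly luciferase activity in AREc32 cells measured after a 24 hr compound exposure at 37 deg C, using Steady-Glo reagent and a 30 min room-temperature hold.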
# mIDH1 inhibitor = blocks human mutant IDH1 R132H enzyme; O75874; IDH1-R132H enzyme, NADPH consumption, diaphorase/resazurin fluorescence; Potency, µM (doses to about 76.6 µM), most hits filed as inhibitors; actives 0.093% (n = 390,000); AID 602179; further: nearly all actives have a fitted effect of over 65% in size
# Target sequence (O75874 whole entry R132H, stated change not applied): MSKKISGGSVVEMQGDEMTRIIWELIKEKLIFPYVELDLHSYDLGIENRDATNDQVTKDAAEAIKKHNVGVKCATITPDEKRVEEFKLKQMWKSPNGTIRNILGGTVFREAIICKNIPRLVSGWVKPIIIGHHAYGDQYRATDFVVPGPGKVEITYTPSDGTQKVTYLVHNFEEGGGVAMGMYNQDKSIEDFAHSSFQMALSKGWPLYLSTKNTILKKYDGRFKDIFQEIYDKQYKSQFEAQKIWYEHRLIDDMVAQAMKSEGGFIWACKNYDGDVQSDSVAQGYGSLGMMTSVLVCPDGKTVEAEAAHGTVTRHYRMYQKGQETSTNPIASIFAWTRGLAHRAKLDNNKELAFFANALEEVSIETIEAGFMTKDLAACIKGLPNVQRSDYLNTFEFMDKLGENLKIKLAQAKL
#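 IDH1-R132H (0.5 ug/mL) preincubated 30 min with compound, then NADPH (0.016 mM) and alpha-KG (2 mM) added; 80 min at RT, pH 7.5. Remaining NADPH coupled via diaphorase/resazurin to fluorescence (540/590 nm); concentration-response curves normalized to no-enzyme control.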
# Hits are given with their value; i = inactive; ? = inconclusive; nt = not tested or not shown; [ ] = another dose, or the depositor's remark. An excerpt weighted towards active compounds, which were near 3.8% of everything screened. The call rests on the fitted dose curve; in most records, active means well fitted curve in the direction sought with a large enough effect; inconclusive means small, poorly fitted or top-dose-only effect, or another doubt; inactive means no such curve, though single readings can be large; an effect the other way counts as inactive or inconclusive.
SMILES,A549 viability,ELG1 repair inh,Nrf2 inh,Nrf2 activator,mIDH1 inhibitor
Cc1ccccc1NC(=O)Cc1nc(-c2c[nH]c(C(=O)N3CCCC3)c2)cs1,i,16.4µM,i,i,i
COc1cccc(-c2ccnc3c(-c4ccccc4)c(C)nn23)c1,i,nt,?,i,i
CCCCNc1c(-c2ccc(OC)c(SC(C)CC)c2)nc2ccc(C)cn12 (stereo not given),?,7.3µM,?,i,i
Cc1cc(C)nc(CCNC(=O)c2cc(COc3ccccc3)on2)n1,i,?,?,i,i
c1ccc(CN2CCN(CCOCCOc3cccc4ccccc34)CC2)cc1,i,18µM,i,i,i
c1ccc(-c2nnc(-c3ccccc3)o2)cc1,i,?,nt,4.47µM,i
Cc1cc(NC(=O)CSc2nc(CCC3CCCC3)nc3ccccc23)no1,i,?,?,i,i
N#C/C(=C/c1ccc(N2CCOCC2)o1)c1ccc(Cl)cc1,?,?,?,13µM,i
O=C(CC1SC(=O)N(c2ccccc2)C1=O)Nc1ccc(Br)cc1 (stereo not given),i,i,?,i,i
CC(NC(=O)C1CCC(CNS(=O)(=O)c2ccc3c(c2)C(C)(C)C(=O)N3C)CC1)c1ccccc1 (stereo not given),i,i,?,i,i
Cn1cc([N+](=O)[O-])c(C(=O)Nc2ccc3nc(-c4ccccc4)[nH]c3c2)n1,i,?,?,25.1µM,i
COc1ccc(-c2cnc(SCC(=O)Nc3nc(C(C)(C)C)cs3)n2Cc2ccco2)cc1,i,?,20.6µM,i,i
FC(F)(F)c1cnc(NNC(=S)Nc2ccc(Cl)cc2)c(Cl)c1,?,?,12µM,i,i
Cc1cccc(N(Cc2cc3ccccc3[nH]c2=O)C(=O)c2cccc(Cl)c2)c1,i,nt,i,i,i
CCOc1ccccc1NC(=O)c1cc(-c2ccccn2)nc2ccccc12,i,?,i,i,i
CC(C)C(=O)N1CCN(c2ccc(NC(=O)c3cccs3)cc2Cl)CC1,i,12µM,i,i,i
Cc1cccc(N=c2oc3cc(O)ccc3cc2C(N)=O)c1,i,4.61µM,?,i,i
CCOC(=O)CCCc1ccc(/C(C)=N/NC(N)=S)cc1,i,9.2µM,i,i,i
Cc1cccc(-n2c(O)c(C=Nc3ccccc3O)c3ccccc3c2=O)n1,i,23.1µM,i,i,i
CCOCCCNC(=S)N1CCN(c2nc(-c3ccccc3)cs2)CC1,i,?,16µM,i,i
COc1ccccc1N(C)S(=O)(=O)c1ccc(C(=O)N2CCCc3ccccc32)cc1,i,15µM,?,i,i
Cc1ccc2nc(-c3ccco3)c(Cc3ccccc3)n2c1,nt,nt,nt,i,nt
O=C(Nc1nc(-c2ccccn2)cs1)c1ccc(Cl)s1,?,?,2.6µM,i,i
CCOC(=O)c1ccc(NC(=O)C2=C(C)Nc3nc(SCc4ccc(Cl)cc4)nn3C2c2ccc(C)cc2)cc1 (stereo not given),i,nt,i,i,i
Clc1ccc(N2CCN(/N=C/c3ccncc3)CC2)cc1,i,20.6µM,?,i,i
SMILES,A549 viability,ELG1 repair inh,Nrf2 inh,Nrf2 activator,mIDH1 inhibitor
Cc1cc(C)cc(NC(=O)Nc2ccc3ccccc3n2)c1,i,i,i,i,i
CC(C)CCn1c(=O)c2cccnc2n(CC(=O)Nc2ccc(F)cc2)c1=O,i,nt,i,i,i
CCOc1ccc(S(=O)(=O)/N=C(\N)c2ccccc2)cc1,i,23.1µM,?,i,i
CC1(C(=O)Nc2ccccc2F)CCN1C(=O)Cc1cc(F)ccc1F (stereo not given),nt,nt,nt,i,nt
CCOc1ccc(C2c3c(oc4ccc(C)cc4c3=O)C(=O)N2CCCN(C)C)cc1OC (stereo not given),i,nt,nt,i,i
CCOC(=O)Cc1csc(N/N=C/c2cccc([N+](=O)[O-])c2)n1,i,i,i,i,i
CC1(C)Cc2cccc(OCC(=O)Nc3ccccc3F)c2O1,i,?,i,i,i
COc1ccc(/C=N/NC(=O)c2cc(-c3ccccc3)nc3ccccc23)c(OC)c1,i,11.6µM,?,i,i
COCCNc1ncnc2c1[nH]c1ccccc12,i,15µM,?,i,i
COc1ccc(-c2nnc(NC(=O)c3ccc(S(=O)(=O)N4CCCc5ccccc54)cc3)o2)cc1,?,?,14.1µM,i,i
CCN1CCN(c2ccc(S(=O)(=O)N3CCOCC3)cc2NC(=O)/C=C/c2ccc(C)cc2)CC1,i,i,i,i,i
Cc1ccc(-n2c(SCC(=O)N3CCCc4ccccc43)nnc2-c2cccnc2)c(C)c1,i,i,i,i,i
COc1ccc(C2c3c(-c4c(C)cc(C)cc4O)n[nH]c3C(=O)N2Cc2ccco2)cc1 (stereo not given),i,nt,i,i,nt
CCOC(=O)c1nc(Nc2ccc(Nc3ccccc3)cc2)c2ccccc2n1,?,7.3µM,?,i,i
COc1ccc(NC(=O)NNC(=O)c2cc(C3CC3)nc3ccccc23)c(OC)c1,i,13µM,i,i,i
O=[S+]([O-])(/C=C/c1nc(Nc2cc(F)cc(F)c2)c2ncn(CC(F)F)c2n1)c1ccccc1,i,nt,i,nt,nt
Cc1ccc(OCC(=O)N/N=C/c2cc([N+](=O)[O-])ccc2N2CCCCC2)cc1,i,i,i,i,i
O=C(Nc1ccc2nc(N3CCOCC3)sc2c1)c1cc2ccccc2o1,nt,nt,nt,i,i
COc1ccccc1CO/N=C/NC(=O)c1c(OC)ccnc1Oc1ccc(F)cc1,i,?,?,i,i
COc1ccc(NC(=O)Cn2c3ccc(OC)cc3c3nc4n(c(=O)c32)CCS4)cc1,i,?,23.1µM,i,i
O=C(/C=C/c1ccc(Cl)cc1Cl)Nc1ccc(CN2CCOCC2)cc1,i,?,7.31µM,i,i
CN(Cc1nc(Cc2ccccc2F)no1)CC1(N2CCOCC2)CCCCC1,i,i,i,i,i
c1ccc(Cn2cc(CSc3ccccc3)nn2)cc1,i,?,?,i,i
Cc1cc2ccccc2cc1C(=O)c1ccccc1,i,nt,?,i,i
COc1ccc(C(=O)/C=C/c2ccc(OC)c(Cn3nnc4ccccc43)c2)cc1,?,?,21µM,i[9.22 µM],i
Cc1ccc(Cl)cc1N1CCN(C(=O)CCS(=O)(=O)c2ccc3c(c2)NC(=O)CO3)CC1,i,?,16.4µM,i,i
Cc1cc(C)nc(NC(=NCCc2c[nH]c3ccccc23)NC(=O)Nc2ccccc2)n1,i,14.6µM,?,i,i
